# The GenesisPotency data set
# The whole screen tested about 290,000 compounds, of which about 3,000 (1%) were called active. Rule as the data show it: active = inhibition mostly above about 36% (no sharp cut-off); inactive = mostly below about 34%. The full list was thinned out, with actives kept by preference.
# Molecular target: T1, Nucleotide-binding oligomerization domain-containing protein 1, Homo sapiens (UniProt Q9Y239)
# T1 sequence (whole entry): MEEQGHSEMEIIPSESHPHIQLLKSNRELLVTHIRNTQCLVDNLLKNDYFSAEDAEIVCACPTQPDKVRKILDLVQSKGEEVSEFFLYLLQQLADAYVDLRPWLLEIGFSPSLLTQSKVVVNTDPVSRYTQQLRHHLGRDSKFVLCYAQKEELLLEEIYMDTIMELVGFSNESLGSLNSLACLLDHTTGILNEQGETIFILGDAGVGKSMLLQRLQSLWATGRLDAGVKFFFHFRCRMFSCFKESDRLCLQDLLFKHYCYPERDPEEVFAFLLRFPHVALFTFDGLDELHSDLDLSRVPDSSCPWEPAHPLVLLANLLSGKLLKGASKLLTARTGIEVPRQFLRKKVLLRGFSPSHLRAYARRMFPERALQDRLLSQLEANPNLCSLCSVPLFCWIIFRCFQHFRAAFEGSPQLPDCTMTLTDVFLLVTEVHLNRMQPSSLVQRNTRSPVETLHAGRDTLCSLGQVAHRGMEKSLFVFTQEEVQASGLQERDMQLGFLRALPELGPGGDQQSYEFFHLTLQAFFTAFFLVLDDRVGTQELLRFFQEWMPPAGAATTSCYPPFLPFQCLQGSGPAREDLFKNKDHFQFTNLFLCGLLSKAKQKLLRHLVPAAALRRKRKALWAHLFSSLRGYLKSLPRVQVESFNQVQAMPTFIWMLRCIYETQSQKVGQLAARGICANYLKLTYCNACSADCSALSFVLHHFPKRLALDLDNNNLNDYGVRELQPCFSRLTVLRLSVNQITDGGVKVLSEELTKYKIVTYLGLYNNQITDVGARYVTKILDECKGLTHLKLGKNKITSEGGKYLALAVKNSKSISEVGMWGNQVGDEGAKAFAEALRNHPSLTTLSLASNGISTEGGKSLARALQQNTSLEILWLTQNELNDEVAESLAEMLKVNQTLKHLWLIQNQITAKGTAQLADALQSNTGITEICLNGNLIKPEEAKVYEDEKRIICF
# Test: NOD1 signaling inhibitors, primary screen, cell-based, luminescence, uHTS (AID 1578)
row,SMILES,outcome
1,CC(=O)N1CC(C)Sc2ccc(S(=O)(=O)NCCc3ccc(C)cc3)cc21 (configuration not stated),active
2,Cc1ccc2nc(-c3ccc4c(c3)OCCO4)cn2c1,active
3,O=C(Nc1nnc(-c2ccc(F)cc2)o1)c1cccc([N+](=O)[O-])c1,active
4,Cc1ccc(C(=O)OCn2ncc(Cl)c(Cl)c2=O)cc1,active
5,C/C(=N\Nc1ncnc2sc(C)c(C)c12)c1ccccn1,active
6,Cc1cc(C(=O)NC2CCCc3c2cnn3-c2ccc(C)c(C)c2)n(C)n1 (configuration not stated),active
7,C/C(=N\NC(=O)c1cccc2ccccc12)c1ccccn1,active
8,O=C(OCn1ncc(Br)c(Br)c1=O)c1c(F)cccc1F,active
9,CN(C)c1ccnc2sc(C(N)=O)c(N)c12,active
10,Cn1c(SC2=CS(=O)(=O)c3ccccc32)nc2ccccc21,active
11,Cc1ccc(C(=O)NC(C#N)=C(Cl)Cl)cc1,active
12,O=C(NC1CCCCC1)c1sc(=S)n2c1[nH]c(=O)c1ccccc12,active
13,COC(=O)CCn1nnc(-c2ccc(C(C)C)cc2)n1,active
14,O=C(NC(=C(Cl)Cl)S(=O)(=O)c1ccc(Cl)cc1)c1ccccc1,active
15,Cc1ccc(Cl)cc1N1CCN(C(=O)c2cc3c(=O)[nH]c4ccccc4c3n2C)CC1,active
16,Cc1cc(Cl)c(S(=O)(=O)N2CCN(c3ccc(F)cc3)CC2)cc1OCC(=O)NC1CCCCC1,active
17,Cc1ccc(-c2c3c(nc4sc(C(N)=O)c(N)c24)CCC3)cc1,active
18,CCC1Sc2ccc(S(=O)(=O)Nc3ccc(OC)c(OC)c3)cc2NC1=O (configuration not stated),active
19,Cc1ccc(Cl)c(NC(=O)COC(=O)c2ccccc2C(=O)c2ccc(Cl)c([N+](=O)[O-])c2)c1Cl,active
20,CCOc1ccc(-n2c(C)c(C(C)=O)c3cc(OC(C)=O)ccc32)cc1,active
21,O=C(NC1CCCCC1)C(c1cccnc1)N(C(=O)CCl)c1ccccc1Cl (configuration not stated),active

row,SMILES,outcome
1,COc1ccc(CNC(=O)c2cc3c(C)nc4ccccc4c3o2)c(OC)c1,active
2,O=C1N/C(=N\N=C\c2ccccn2)SC1Cc1cccc(SC(F)F)c1 (configuration not stated),active
3,O=C(Nc1ccccc1C(=O)O)c1cc(S(=O)(=O)Nc2ccccc2)ccc1Cl,active
4,CCOC(=O)c1cccc2c1-c1ccccc1/C2=N/O,active
5,N#C/C(=C(/O)Cc1cccc2ccccc12)c1nc2ccccc2s1,active
6,COc1ccc(CC(=O)Nc2cccc(-c3nnc(-c4ccc(C)cc4)o3)c2)cc1OC,active
7,Cn1c2c(c(=O)n(C)c1=O)C(C(F)(F)F)(C(F)(F)F)N=C(c1ccc(Cl)cc1)N2,active
8,O=C(Nc1nnc(-c2ccc3c(c2)CCCC3)o1)c1ccccc1Cl,active
9,C#Cc1ccc([C@@H]2C=C(C(=O)N3CCN(Cc4ccccc4)CC3)O[C@H](OCCCCO)C2)cc1,active
10,COc1ccc(C2=Nn3c(nnc3-c3ccncc3)SC2)cc1,active
11,Cl.c1ccc(CNc2ncnc3ccccc23)cc1,active
12,CCOc1ccccc1CNC(=O)Cn1nc(C)c2c(C)n(-c3ccc(C)cc3)nc2c1=O,active
13,COc1ccc(CCNC(=S)N2CCC(Cc3ccccc3)CC2)cc1OC,active
14,Oc1c(Cl)cc(Cl)c2cccnc12,active
15,C=CCn1c(Oc2ccccc2F)nc2c1c(=O)n(C)c(=O)n2C,active
16,C/C(=N\NC(=O)c1cccc(Br)c1)c1ccccn1,active
17,CC(C)(C)c1cc(NC(=O)CCl)n(-c2ccccc2)n1,active
18,Cc1ncoc1C(=O)NC1CCCc2c1cnn2-c1ccc(C(C)(C)C)cc1 (configuration not stated),active
19,COc1ccc(-n2c(C)c(C(C)=O)c3cc(OC(C)=O)ccc32)cc1,active
20,COc1cc(OC)cc(-c2nnc(NC(=O)c3ccc4c(c3)OCCO4)o2)c1,active
21,CC(C)c1ccc(-n2c(-c3ccccc3)c[n+]3c2CCc2ccccc2-3)cc1.[Br-],active
